test system: EIF2AK1; settings: concentration: 1 μM, replicates: in singlicate; n = 1
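Further: KINOMEscan kinase panel screen.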

**Q.** For `CCn1c(-c2ccoc2)nc2cnccc21` [SB-733887], which “%Inh” value is on record?
**A.** 8%

**Q.** With `O=c1cc(N2CCOCC2)nc2n(Cc3ccc(F)c(Cl)c3)ccn12` [GSK2297099] as the compound, how does the “%Inh” value read?
**A.** 0%

**Q.** For `Cc1cccc(-c2nc(Nc3ccc4c(cnn4C)c3)c3ccccc3n2)n1` [GW876731], which “%Inh” value is on record?
**A.** 0%

**Q.** For `Cl.NS(=O)(=O)c1cccc(Nc2cc(-c3ccc(F)cc3)n[nH]2)c1` [GW824645], which “%Inh” value is on record?
**A.** 0%

**Q.** Which “%Inh” value does the source give for `COc1cc(Nc2nccc(N3CCC(NC(=O)C4COc5ccccc5O4)C3)n2)cc(OC)c1OC` (stereo not drawn) [GSK1379761] here?
**A.** 0%

**Q.** For `COC(=O)c1c(-c2ccccc2)c2cc(Br)ccc2c(=O)n1Cc1ccc(NC(=O)CCC(=O)O)cc1`, which “%Inh” value is on record?
**A.** 12%

**Q.** Which “%Inh” value does the source give for `CN1C(=O)C(Nc2cc(Cl)c(O)c(Cl)c2)=C(c2ccc(Cl)cc2)C1=O` [SB-404321] here?
**A.** 0%

**Q.** With `CCC(=O)c1c(-c2ccccc2)c2cc(Cl)ccc2c(=O)n1Cc1cc(S(C)(=O)=O)n(CC(N)=O)n1` as the compound, how does the “%Inh” value read?
**A.** 0%

**Q.** With `Nc1ncnc2c1ncn2-c1ccc(Cl)cc1` [AH2635] as the compound, how does the “%Inh” value read?
**A.** 0%

**Q.** For `O=C(NCc1cccs1)c1cc(C(=O)c2c(Cl)cccc2Cl)c[nH]1` [GW823670], which “%Inh” value is on record?
**A.** 0%

**Q.** For `CCn1c(-c2nonc2N)nc2ccccc21` [SB-693162/GW549034], which “%Inh” value is on record?
**A.** 48%

**Q.** With `O=C(NCCNc1ccnc(Nc2ccc(F)cc2)n1)Nc1ccc2c(c1)OCO2` [GSK1379882] as the compound, how does the “%Inh” value read?
**A.** 0%

**Q.** `COc1ccc(Nc2nccc(N3CCC(NS(=O)(=O)c4ccc(NC(C)=O)cc4)C3)n2)cc1` (stereo not drawn) [GSK1379729] was tested. Which “%Inh” value did it give?
**A.** 0%

**Q.** For `COc1cc2nccc(Nc3cccc(Oc4ccccc4)c3)c2cc1OC.Cl` [GW284543], which “%Inh” value is on record?
**A.** 0%

**Q.** How did the “%Inh” value turn out when `O=C(Nc1ccc2c(c1)OCO2)NC1CCN(c2ccnc(NCc3ccc(F)cc3)n2)CC1` [GSK1379859] was run?
**A.** 10%

**Q.** For `Nc1ncnc2c1ncn2-c1cccc(F)c1` [SKF-97560], which “%Inh” value is on record?
**A.** 28%

**Q.** `COc1ccc(-c2cc3c(C)nc(N)nc3n([C@H]3CC[C@H](O)CC3)c2=O)cn1` was tested. Which “%Inh” value did it give?
**A.** 0%

**Q.** Which “%Inh” value does the source give for `COc1ccc(CNC(=O)NC2CCN(c3ccnc(Nc4ccc(F)cc4)n3)C2)cc1` (stereo not drawn) [GSK1379706] here?
**A.** 0%

**Q.** Which “%Inh” value does the source give for `Nc1ncnc2c1ncn2-c1cccc2ccccc12` [SKF-97184] here?
**A.** 0%

**Q.** With `COc1cccc(C2=C(N(C)c3ccccc3)C(=O)NC2=O)c1` [SB-334865] as the compound, how does the “%Inh” value read?
**A.** 0%

**Q.** For `Nc1nc(N)c2nc(-c3ccccc3)[nH]c2n1` [SKF-12778], which “%Inh” value is on record?
**A.** 21%

**Q.** For `COc1cc2ncn(-c3cc(OCc4ccncc4Br)c(C(N)=O)s3)c2cc1OC` [GW854278], which “%Inh” value is on record?
**A.** 0%

**Q.** Which “%Inh” value does the source give for `Nc1n[nH]c2nnc(-c3ccccc3)c(-c3ccccc3)c12` [GW554060] here?
**A.** 0%

**Q.** For `Nc1nc(-c2ccccc2F)c(-c2ccnc3ccccc23)s1` [GW560459], which “%Inh” value is on record?
**A.** 0%

**Q.** How did the “%Inh” value turn out when `Nc1nccc2scc(-c3ccc4c(c3)CCN4C(=O)Cc3ccccc3)c12` [GSK2576924] was run?
**A.** 0%

**Q.** Which “%Inh” value does the source give for `Cc1cccc(-c2cc(-c3c[nH]nc3-c3ccccn3)ccn2)c1` [GW679395] here?
**A.** 0%

**Q.** With `Cc1ccc(-c2ccc3c(ccc4sc5c(c43)NC[C@@H](C)N=C5N(C)C)n2)cn1` as the compound, how does the “%Inh” value read?
**A.** 7%

**Q.** For `CCCNC(=O)Nc1ccc(Oc2ncnc3ccn(C)c23)cc1`, which “%Inh” value is on record?
**A.** 0%

**Q.** For `CCCC(=O)Nc1n[nH]c2ncc(-c3cccc4ccccc34)cc12` [SB-642057], which “%Inh” value is on record?
**A.** 13%

**Q.** Which “%Inh” value does the source give for `CCC(=O)c1c(-c2ccccc2)c2cc(Cl)ccc2c(=O)n1Cc1ccc(C(=O)O)cc1` here?
**A.** 0%

**Q.** Which “%Inh” value does the source give for `COc1cc2ncn(-c3cc(OCCCc4ccccc4)c(C(N)=O)s3)c2cc1OC` [GSK205189] here?
**A.** 1%

**Q.** `Cc1cc(Nc2nc(-c3cccc(C)n3)nc3ccccc23)ccn1` [GW872411] was tested. Which “%Inh” value did it give?
**A.** 0%

**Q.** `COc1ccc(-c2cc3c(C)nc(N)nc3n([C@H]3CC[C@H](OCCO)CC3)c2=O)cn1` was tested. Which “%Inh” value did it give?
**A.** 8%

**Q.** `O=C(Nc1n[nH]c2nc(-c3ccccc3)c(Cl)cc12)C1CC1` [SB-734909] was tested. Which “%Inh” value did it give?
**A.** 18%

**Q.** How did the “%Inh” value turn out when `COc1cc2ncn(-c3cc(OCc4ccc(S(C)(=O)=O)cc4)c(C(N)=O)s3)c2cc1OC` [GW869979] was run?
**A.** 7%

**Q.** `CN1C(=O)C(Nc2ccccc2)=C(c2ccccc2)C1=O` [SB-300079] was tested. Which “%Inh” value did it give?
**A.** 0%
